ALDH1A1 inh: qHTS Assay for Inhibitors of Aldehyde Dehydrogenase 1 (ALDH1A1); 7.3% of 220,000 active; Purified ALDH1A1, NADH fluorescence, propionaldehyde substrate; Potency, µM (titrated, usually from 75.3 µM), without a hit: at the highest dose activity, negative = inhibition, actives largely listed as inhibitors; active = well fitted inhibition curve with a large enough effect, not every such curve was filed as active; inconclusive = small, poorly fitted or top-dose-only effect, or another doubt; inactive = no such curve, though single readings can be large or run the other way;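 also: potency is read from the fitted curve at half-maximal effect; plate controls were no enzyme wells and a reference inhibitor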
IMPase inh: qHTS Assay for Identifying the Cell-Membrane Permeable IMPase Inhibitors | CHO-M1 cells, IP1 accumulation, HTRF TR-FRET ratio | 120,000 tested, under 10 active | inhibition (IP1 accumulation), % at 46.1 µM | Inositol monophosphatase 1 (Rattus norvegicus), P97697; active = well fitted curve in the direction sought with a large enough effect in the signal ratio, not every such curve was filed as active; inconclusive = small, poorly fitted or top-dose-only effect, or a change in a side signal; inactive = no such curve, though single readings can be large or run the other way; the % refers to the signal ratio;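 also: cells stimulated with carbachol in lithium chloride buffer; plate controls were DMSO basal wells for no effect and reference inhibitor wells for full effect; higher means more IMPase inhibition seen as more IP1 and lower FRET ratio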
Target sequence (P97697 whole entry, looked up): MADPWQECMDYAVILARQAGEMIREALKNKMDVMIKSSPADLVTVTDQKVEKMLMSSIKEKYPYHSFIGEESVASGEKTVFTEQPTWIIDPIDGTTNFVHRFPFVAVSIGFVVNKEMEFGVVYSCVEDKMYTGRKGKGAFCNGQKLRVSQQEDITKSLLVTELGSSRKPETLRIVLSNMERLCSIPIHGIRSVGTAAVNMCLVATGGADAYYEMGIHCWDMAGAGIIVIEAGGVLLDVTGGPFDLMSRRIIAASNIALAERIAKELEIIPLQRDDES
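Seeded CHO-M1 cells were dosed with compound at up to 46 uM, stimulated with carbachol for 30 min, then lysed in IP-One detection reagents. Higher IP1 lowers the TR-FRET signal.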
PNC inhibitor: High Content Assay for Compounds that inhibit the Assembly of the Perinucleolar Compartment; PC3M PTB-GFP, PNC prevalence imaging, 16 h; active compounds read low; activity change (PNC), negative = inhibition, % at 10 µM; 3.1% of 140,000 active; AID 2417, 2010;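 active = readout at or below -70, meaning at least 70% loss of cells showing the perinucleolar compartment, a nuclear body marking cancer cells; inconclusive = readout between -30 and a set limit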;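 also: plate controls were DMSO wells for no effect and camptothecin positive control wells for full effect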
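Compounds are pinned in duplicate onto adhered PC3M cells stably expressing GFP-tagged PTB and incubated 16 h at 37 C. Cells are then fixed, nuclei stained with Hoechst, and PNC-positive cells counted.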
NPSR antagonist: qHTS Assay for Antagonists of the Neuropeptide S Receptor: cAMP Signal Transduction | 1% of 220,000 active | CHO-NPSR cells, cAMP TR-FRET, antagonist mode | Potency, µM (series often up to 38.3 µM), inactives show at the highest dose activity change, negative = inhibition, usual class: inhibitors | AID 1461, 2008 | Q6W5P4; also: potency is read from the fitted curve at half-maximal effect; nearly all actives have a fitted effect of over 50% in size
IMPase Li cell: qHTS Assay for Identifying the Cell-Membrane Permeable IMPase Inhibitors: Potentiation with Lithium; CHO-M1 cells, IP1 TR-FRET (IP-One), carbachol + lithium; 0.35% of 210,000 active; Potency, µM (titrated, usually from 59.4 µM), for the others: at the top dose activity, negative = IMPase inhibition, hits mostly inhibitors; AID 1457, 2008;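 also: IP1 builds up when IMPase is blocked and the TR-FRET signal falls; potency is read from the fitted curve at half-maximal effect; plate controls were basal vehicle for no effect and high inhibitor control for full effect; nearly all actives have a fitted effect of over 50% in size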
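Steps: plate 2000 CHO-M1 cells per well and culture 16–30 h; add compound and lithium; incubate 30 min, 37C; add d2-IP1 tracer and Eu cryptate anti-IP1 antibody in lysis buffer; read after 10 min at room temperature.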
HPGD block: qHTS Assay for Inhibitors of HPGD (15-Hydroxyprostaglandin Dehydrogenase) | purified HPGD, NADH fluorescence kinetic, PGE2 substrate | Potency, µM, inactives show top-dose activity change, negative = inhibition, most hits filed as inhibitors | 15-hydroxyprostaglandin dehydrogenase [NAD(+)] (Homo sapiens), P15428 | 4.3% of 150,000 active; active = well fitted inhibition curve with a large enough effect, not every such curve was filed as active; inconclusive = small, poorly fitted or top-dose-only effect, or another doubt; inactive = no such curve, though single readings can be large or run the other way; also: potency is read from the fitted curve at half-maximal effect
Target sequence (P15428 whole entry, looked up): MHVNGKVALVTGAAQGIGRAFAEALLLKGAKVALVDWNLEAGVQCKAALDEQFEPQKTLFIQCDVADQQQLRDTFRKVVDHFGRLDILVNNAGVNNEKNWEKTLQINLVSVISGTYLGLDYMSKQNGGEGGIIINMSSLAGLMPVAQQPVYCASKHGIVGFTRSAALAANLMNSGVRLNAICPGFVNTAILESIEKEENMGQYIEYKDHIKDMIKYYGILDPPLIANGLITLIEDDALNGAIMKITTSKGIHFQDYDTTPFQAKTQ
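20 nM HPGD preincubated 15 min at room temperature with compound in 50 mM Tris-HCl pH 8, 0.01% Tween 20. Started with 1 mM NAD+ and 30 uM prostaglandin E2; NADH fluorescence (360/450 nm) read 5 times over 30-s intervals, last minus first.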
* marks the source's active call; other numbers are inactive results; ? = inconclusive; · = not tested or not shown; [ ] = dose if it differs, or a comment. Sampled rows, rich in hits. Any-hit rate of the full collection: about 11%. Unless noted, calls follow the shape of the dose curve; as a rule, active = well fitted curve in the direction sought with a large enough effect; inconclusive = small, poorly fitted or top-dose-only effect, or another doubt; inactive = no such curve, though single readings can be large; an effect the other way counts as inactive or inconclusive. Unless noted, % is scaled to controls: 0 for no effect and ±100 for the full control effect.

SMILES	ALDH1A1 inh	IMPase inh	PNC inhibitor	NPSR antagonist	IMPase Li cell	HPGD block
O=C(CSc1ccc(-c2ccccc2)nn1)N1CCN(c2ccccc2)CC1	22µM*	-7	-2	5%	0%	-9%
COc1ccc(/C=N/N2C(=O)C3C4C=CC(CC4)C3C2=O)c(OC)c1 (stereo not drawn)	2.2µM*	·	·	12%	12%	·
CCCCCCOc1ccc(N2C(=O)CC(NCCc3ccc(S(N)(=O)=O)cc3)C2=O)cc1 (stereo not drawn)	?	-4	28	4%[46.1 µM]	4%[38.3 µM]	-5%
Cc1ccc2c(c1)/C(=N/O)CCS2	3%	-8	?	12%[46.1 µM]	-1%[38.3 µM]	-8%
Cn1c(SCC(=O)N2CCOCC2)nnc1-c1cccc(NC(=O)c2ccccc2F)c1	25µM*	-16	25	-10%[46.1 µM]	16%[38.3 µM]	-15%
C/C(=N\Nc1ccc(S(=O)(=O)N2CCOCC2)cc1[N+](=O)[O-])C(C)C	18µM*	·	·	-27%	26%	·
O=C(NNC(=S)Nc1ccccc1)NNC(=S)Nc1ccccc1	?	·	·	8%	4%	·
COc1ccc(S(=O)(=O)N2CCCCCC2)cc1C(=O)OCc1c(C)noc1C	14µM*	5	28	3%[7.67 µM]	2%[38.3 µM]	1%
COc1ccccc1Nc1nc(-c2sc(NC(=O)c3cccc(Cl)c3)nc2C)cs1	?	1	2	-16%[46.1 µM]	12%[38.3 µM]	-22%
CC1CCC2C(=O)N3C(CCC(C)C3c3ccccc3Br)C(=O)N2C1c1ccc(C#CCN(C)C)cc1 (stereo not drawn)	3.5µM*	·	·	·	·	·
O=C(/C=C/Sc1ccccc1)c1ccc(Cl)cc1	?	-3	-17	?	26%[38.3 µM]	-17%
Clc1cccc(-c2nn3c(COc4ccccc4)nnc3s2)c1	3%	-8	-1	-1%[46.1 µM]	-4%[38.3 µM]	-10%
C=CCN(CC=C)c1ccc(N2C(=O)C3CCCCC3C2=O)cc1[N+](=O)[O-] (stereo not drawn)	?	·	·	-5%	-1%	·
COc1cccc(C(=O)CN(C(=O)c2ccc(Cl)c(Cl)c2)N2C(=O)c3ccccc3C2=O)c1	14µM*	-2	?	?	-4%[38.3 µM]	-8%
Cc1csc(NC(=O)CCCSc2nc3ccccc3s2)n1	10µM*	-16	-5	8%[46.1 µM]	43%[38.3 µM]	14µM*
CNc1nc(Sc2ccccc2)cc(C(F)(F)F)n1	35µM*	6	18	-17%[46.1 µM]	32%[38.3 µM]	35µM*
Cc1cc(NS(=O)(=O)c2ccc(NC(=O)CSc3nc4ncccc4[nH]3)cc2)nc(C)n1	·	·	·	-14%	·	·
O=C(CN1CCC(NC(=O)c2ccco2)CC1)Nc1cccc2ccccc12	12%	-6	-100*	-4%[46.1 µM]	4%	-7%
O=C(Cn1cnc2ccccc2c1=O)Nc1nnc(SCc2ccccc2)s1	9%	0	17	-8%[46.1 µM]	2%[38.3 µM]	22µM*
Cc1ccc(C)c(C(=O)COC(=O)c2cccc(N3C(=O)c4c(C)nc5ccccc5c4C3=O)c2)c1	0%	·	31	5%	-8%	-4%
COc1ccc(O)c(C(=O)c2cc(C#N)c(=O)n(CC3CCCO3)c2)c1 (stereo not drawn)	25µM*	2	-4	-9%[46.1 µM]	10%[38.3 µM]	-28%
O=S(=O)(CCOc1ccccc1)c1nc2ccccc2[nH]1	6.3µM*	9	25	6%[46.1 µM]	27%[38.3 µM]	-16%
Cc1[nH]n(-c2ccccc2)c(=O)c1C=NCc1ccncc1	·	·	·	2%	·	·
Cc1ccc(S(=O)(=O)Nc2cc(C(=O)NCCN(C)C)ccc2N2CCCCC2)cc1	16µM*	16	56	-9%[46.1 µM]	-1%	-6%
Oc1ccc(-c2nc(-c3ccc(O)c(O)c3)cs2)cc1	11µM*	-1	-101*	-10%[46.1 µM]	5%[38.3 µM]	?
CC(=O)Oc1ccc2c(c1OC(C)=O)OCC1(O)Cc3c(cc(OC(C)=O)c(OC(C)=O)c3OC(C)=O)C21 (stereo not drawn)	-4%	·	·	·	3%	-8%
